# Assay results as given in ChEMBL document CHEMBL5606460, “ASAP - DENV-2 NS2B-NS3 protease fluorescence single point” (2024).
# The campaign covered roughly 2,000 compounds. About 110 (5.5%) showed an effect of 50% or more. This is one part of a sample in which strong results are shown more often than they occur.
# Target: Genome polyprotein (dengue virus type 2) (UniProt P29990)
# [1] = Thailand/16681/1984, Concentration 25.0 uM, Number of replicates 1.0
smiles,measurement,setting,value
CN(C)Cc1cc(C(=O)Nc2cc(Cl)cc(C(=O)NC(C)(C)CO)c2)ccn1,inhibition,"Thailand/16681/1984, Concentration 49.5 uM, Number of replicates 2.0, Standard deviation 0.8373879793632091 %",-0.805%
same,inhibition,"Thailand/16681/1984, Concentration 99.01 uM, Number of replicates 2.0, Standard deviation 1.3878191722501325 %",-0.768%
same,inhibition,"Thailand/16681/1984, Concentration 198.0 uM, Number of replicates 2.0, Standard deviation 1.150645337077672 %",-0.077%
NCc1ccc(/C=C/C(=O)C(=O)N2CCOCC2)cc1,inhibition,"Thailand/16681/1984, Concentration 49.5 uM, Number of replicates 2.0, Standard deviation 0.4887874545992688 %",28.7%
same,inhibition,"Thailand/16681/1984, Concentration 99.01 uM, Number of replicates 2.0, Standard deviation 0.17235835687354284 %",48.5%
same,inhibition,"Thailand/16681/1984, Concentration 198.0 uM, Number of replicates 2.0, Standard deviation 0.3206181572929207 %",70.2%
O=C(/C=C/c1ccccc1)C(=O)N1CCN(CCc2ccccc2)CC1,inhibition,"Thailand/16681/1984, Concentration 49.5 uM, Number of replicates 2.0, Standard deviation 1.1058163895680901 %",-0.075%
same,inhibition,"Thailand/16681/1984, Concentration 99.01 uM, Number of replicates 2.0, Standard deviation 1.051850300329286 %",3.22%
same,inhibition,"Thailand/16681/1984, Concentration 198.0 uM, Number of replicates 2.0, Standard deviation 0.9821847629012651 %",9.52%
CN(C)c1ccc(/C=C/C(=O)C(=O)N2CCOCC2)cc1,inhibition,"Thailand/16681/1984, Concentration 49.5 uM, Number of replicates 2.0, Standard deviation 1.4993650320557768 %",37.9%
same,inhibition,"Thailand/16681/1984, Concentration 99.01 uM, Number of replicates 2.0, Standard deviation 1.3662996762867583 %",59.5%
same,inhibition,"Thailand/16681/1984, Concentration 198.0 uM, Number of replicates 2.0, Standard deviation 0.7538742729933879 %",78.8%
O=C(/C=C/c1ccc(N2CCNCC2)cc1)C(=O)N1CCOCC1,inhibition,"Thailand/16681/1984, Concentration 49.5 uM, Number of replicates 2.0, Standard deviation 1.4144964098734516 %",1.52%
same,inhibition,"Thailand/16681/1984, Concentration 99.01 uM, Number of replicates 2.0, Standard deviation 0.4568300281843685 %",5.18%
same,inhibition,"Thailand/16681/1984, Concentration 198.0 uM, Number of replicates 2.0, Standard deviation 1.1436463049734074 %",13.3%
O=Cc1ccc(N2CCC(C(=O)N3CCOCC3)CC2)cc1,inhibition,[1],13.3%
O=Cc1ccc(N2CCC(C(=O)N3CCN(CCc4ccccc4)CC3)CC2)cc1,inhibition,[1],33%
CC(=O)N1CCC(N(C)C(=O)C2CCN(c3ccc(C=O)cc3)CC2)CC1,inhibition,[1],10.9%
CN(Cc1ccc(N2CCOCC2)cc1)C(=O)C1CCN(c2ccc(C=O)cc2)CC1,inhibition,[1],13.2%
Nc1ccc(/C=C/C(=O)C(=O)N2CCN(CCc3ccccc3)CC2)cc1,inhibition,"Thailand/16681/1984, Concentration 49.5 uM, Number of replicates 2.0, Standard deviation 0.14046836541625998 %",23.4%
same,inhibition,"Thailand/16681/1984, Concentration 99.01 uM, Number of replicates 2.0, Standard deviation 0.26272659487750905 %",40.1%
same,inhibition,"Thailand/16681/1984, Concentration 198.0 uM, Number of replicates 2.0, Standard deviation 0.8058693227147314 %",60.1%
CNC(=O)c1cc(Cl)ccc1NS(=O)(=O)c1[nH]ncc1C(=O)OC,inhibition,"Thailand/16681/1984, Concentration 49.5 uM, Number of replicates 2.0, Standard deviation 1.242021000664882 %",-1.06%
same,inhibition,"Thailand/16681/1984, Concentration 99.01 uM, Number of replicates 2.0, Standard deviation 0.08117786480507469 %",0.923%
same,inhibition,"Thailand/16681/1984, Concentration 198.0 uM, Number of replicates 2.0, Standard deviation 0.003820190349027435 %",2.41%
COc1cc(Cl)c(C)cc1NC(=O)C1CCN(c2ccc(C=O)cc2)CC1,inhibition,[1],13.9%
CC(C)(CNC(=O)C1CCN(c2ccc(C=O)cc2)CC1)c1cccc(Cl)c1,inhibition,[1],10.4%
N[C@H]1C[C@H](CNC(=O)[C@@H](NC(=O)OCc2ccccc2)c2ccc(OCc3ccccc3)cc2)C1,inhibition,"Thailand/16681/1984, Concentration 49.5 uM, Number of replicates 2.0, Standard deviation 4.035148717327061 %",-7.81%
same,inhibition,"Thailand/16681/1984, Concentration 99.01 uM, Number of replicates 2.0, Standard deviation 3.6381547385610027 %",-5.23%
same,inhibition,"Thailand/16681/1984, Concentration 198.0 uM, Number of replicates 2.0, Standard deviation 2.7035240962471856 %",9.08%
O=Cc1ccc(N2CCC(C(=O)NC3C4CC5CC(C4)CC3C5)CC2)cc1 (stereo unspecified),inhibition,[1],6.37%
CN(Cc1cccc2ccccc12)C(=O)C1CCN(c2ccc(C=O)cc2)CC1,inhibition,[1],11.3%
Cc1c(C2CCNCC2)cnn1Cc1nnc(-c2ccccc2)o1,inhibition,"Thailand/16681/1984, Concentration 49.5 uM, Number of replicates 2.0, Standard deviation 2.3622904402078886 %",-2.18%
same,inhibition,"Thailand/16681/1984, Concentration 99.01 uM, Number of replicates 2.0, Standard deviation 1.8884466143634908 %",-1.86%
same,inhibition,"Thailand/16681/1984, Concentration 198.0 uM, Number of replicates 2.0, Standard deviation 1.0159128732525171 %",-0.491%
Cc1cccc(NC(=O)CNC(=O)C2CCN(c3ccc(C=O)cc3)CC2)c1C,inhibition,[1],13%
Cc1cc(CO)c2cccc(NC(=O)[C@@H](N)CCN)c2n1,inhibition,"Thailand/16681/1984, Concentration 49.95 uM, Number of replicates 2.0, Standard deviation 3.3658560886244877 %",-1.14%
same,inhibition,"Thailand/16681/1984, Concentration 99.9 uM, Number of replicates 2.0, Standard deviation 3.0766976877592507 %",-5.81%
Cc1cc(CO)c2cccc(Nc3cc(O)[nH]n3)c2n1,inhibition,"Thailand/16681/1984, Concentration 49.95 uM, Number of replicates 2.0, Standard deviation 1.1262325758678584 %",32.3%
same,inhibition,"Thailand/16681/1984, Concentration 99.9 uM, Number of replicates 2.0, Standard deviation 0.556697154318326 %",51.5%
Cc1cc(CO)c2cccc(Nc3cc(C)on3)c2n1,inhibition,"Thailand/16681/1984, Concentration 49.95 uM, Number of replicates 2.0, Standard deviation 1.3194982141200182 %",1.66%
same,inhibition,"Thailand/16681/1984, Concentration 99.9 uM, Number of replicates 2.0, Standard deviation 1.2714193652686099 %",2.71%
Cc1cc(Cl)c2cccc(NC(=O)CCN)c2n1,inhibition,"Thailand/16681/1984, Concentration 49.95 uM, Number of replicates 2.0, Standard deviation 0.0008200090846279543 %",99.2%
same,inhibition,"Thailand/16681/1984, Concentration 99.9 uM, Number of replicates 2.0, Standard deviation 0.04112992935002318 %",98.9%
Cc1cc(CO)c2cccc(NC(=O)Cc3cccc(CN)c3)c2n1,inhibition,"Thailand/16681/1984, Concentration 49.95 uM, Number of replicates 2.0, Standard deviation 1.2018993187616485 %",15.4%
same,inhibition,"Thailand/16681/1984, Concentration 99.9 uM, Number of replicates 2.0, Standard deviation 0.39117400474888586 %",23.6%
